Data on 22 compounds can be found in PubChem BioAssay (Tox21).

Active and inactive are the calls of the source. A call without a number means that no potency is given here. The call rests on the fitted dose curve; in most records, active means well fitted curve in the direction sought with a large enough effect in the repeat runs; inconclusive means weak or mixed curves; inactive means flat fitted curve, though single readings scatter.

The test is described as follows: qHTS assay to test for compound auto fluorescence at 460 nm (blue) in HepG2 cells (AID 720687). The conditions noted are these: autofluorescence 405/460 nm, 1 h; series mostly up to 91.3 µM. In outline:
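HepG2 cells in MEM with 10% FBS, attached overnight at 37 C, were exposed to compound or DMSO for 1 hr at 37 C, 5% CO2. Blue fluorescence was read at 405/460 nm, with triamterene as reference fluorophore.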
In the case of `CSC(=O)c1c(C(F)F)nc(C(F)(F)F)c(C(=O)SC)c1CC(C)C`, the Potency result is “inactive”.
Next, `CCOP(=O)(OCC)Oc1cc(C)nc(C(C)C)n1`: “inactive”.
The value for `CCOP(=O)(Sc1ccccc1)Sc1ccccc1` was “inactive”; that for `CCC1COC(Cn2cncn2)(c2ccc(Cl)cc2Cl)O1` (configuration not stated) was “inactive”.
The value for `Clc1ccc(C(Cl)(Cl)Cl)cc1Cl` was “inactive”; that for `Nc1nc(N)nc(Cl)n1` was “inactive”; that for `ClCBr` was “inactive”.
As to `CC(Cc1ccc2c(c1)OCO2)NO` (configuration not stated), the Potency entry is “inactive”.
The value for `C[C@H]1[C@H](c2ccc(Cl)cc2)SC(=O)N1C(=O)NC1CCCCC1` was “inactive”.
The value for `CCOP(=O)(OCC)Oc1nc(Cl)c(Cl)cc1Cl` was “inactive”; that for `C[N+]1(C)[C@@H]2CC[C@H]1CC(OC(=O)C(CO)c1ccccc1)C2` (some centres not stated) was “inactive”; that for `CCOP(=S)(NC(C)C)Oc1ccccc1C(=O)OC(C)C` (configuration not stated) was “inactive”.
Next, `O=S1(=O)OCC2C(CO1)C1(Cl)C(Cl)=C(Cl)C2(Cl)C1(Cl)Cl` (configuration not stated): “inactive”.
Take `O=C(O)CCCCCCNC1c2ccccc2CCc2ccccc21`: the Potency result is “inactive”.
Next, `Cc1cnc2c(C(=O)O)c(Cl)ccc2c1`: “inactive”; `C#CCO`: “inactive”.
Next, `CCCCCCCc1ccc(O)cc1`: “inactive”; `S=C=NCCc1ccccc1`: “inactive”; `CC1=C2C[C@H]3[C@@H](CC=C4C[C@@H](O)CC[C@@]43C)[C@@H]2CC[C@]12O[C@@H]1C[C@H](C)CN[C@H]1[C@H]2C`: “inactive”.
For `FC(F)C(F)(F)OCC(Cn1cncn1)c1ccc(Cl)cc1Cl` (configuration not stated), the Potency result is “inactive”.
As for `CCCCN(CCCC)C(=S)[S-].CCCCN(CCCC)C(=S)[S-].[Ni+2]`, the Potency result was “inactive”.
Next, `COC(=O)/C=C(\C)OP(=O)(OC)OC`: “inactive”.
